Data taken from PubChem BioAssay AID1159580 (chemical genetic matrix, 2015).
The campaign covered roughly 5,500 compounds. About 2,000 (36%) were called active. Inconclusive results (about 18%) are left out. Rule as the data show it: active = normalized growth mostly below about 0.91 (no sharp cut-off); inconclusive = no clear call, values can overlap the other calls; inactive = mostly above about 0.92. Some of the results follow.

Test: chemical genetic growth profiling, strain panel (AID 1159580);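 also: tested at 20 µM; growth read once vehicle control cultures reached saturation at 30 °C; 1 = growth at the plate median or of vehicle wells; lower values mean less growth of the strain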
Conditions: growth OD
[1] = S. cerevisiae deletion strains, locus YAL013W, strain DEP1, active compounds read low
[2] = S. cerevisiae deletion strains, locus YBR229C, strain ROT2, active compounds read low
[3] = S. cerevisiae deletion strains, locus YCL061C, strain MRC1, active compounds read low
[4] = S. cerevisiae deletion strains, locus YDL101C, strain DUN1, active compounds read low
[5] = S. cerevisiae deletion strains, locus YDR150W, strain NUM1, active compounds read low
[6] = S. cerevisiae deletion strains, locus YEL061C, strain CIN8, active compounds read low
[7] = S. cerevisiae deletion strains, locus YGR078C, strain PAC10, active compounds read low
[8] = S. cerevisiae deletion strains, locus YGR229C, strain SMI1, active compounds read low
[9] = S. cerevisiae deletion strains, locus YHR030C, strain SLT2, active compounds read low
[10] = S. cerevisiae deletion strains, locus YHR087W, strain rtc3, active compounds read low
[11] = S. cerevisiae deletion strains, locus YJL187C, strain SWE1, active compounds read low
[12] = S. cerevisiae deletion strains, locus YJR043C, strain POL32, active compounds read low
[13] = S. cerevisiae deletion strains, locus YJR075W, strain HOC1, active compounds read low
[14] = S. cerevisiae deletion strains, locus YKL190W, strain CNB1, active compounds read low
[15] = S. cerevisiae deletion strains, locus YLR039C, strain RIC1, active compounds read low
[16] = S. cerevisiae deletion strains, locus YLR058C, strain SHM2 (second series), active compounds read low
[17] = S. cerevisiae deletion strains, locus YLR085C, strain ARP6, active compounds read low
[18] = S. cerevisiae deletion strains, locus YLR262C, strain YPT6, active compounds read low
[19] = S. cerevisiae deletion strains, locus YML094W, strain GIM5, active compounds read low
[20] = S. cerevisiae deletion strains, locus YMR219W, strain ESC1, active compounds read low
[21] = S. cerevisiae deletion strains, locus YMR263W, strain SAP30, active compounds read low
[22] = S. cerevisiae deletion strains, locus YNL128W, strain TEP1, active compounds read low
[23] = S. cerevisiae deletion strains, locus YNL153C, strain GIM3, active compounds read low
[24] = S. cerevisiae deletion strains, locus YNL298W, strain CLA4 (second series), active compounds read low
[25] = S. cerevisiae deletion strains, locus YNL322C, strain KRE1, active compounds read low
[26] = S. cerevisiae deletion strains, locus YNR030W, strain Alg12, active compounds read low
[27] = S. cerevisiae deletion strains, locus YPL055C, strain LGE1, active compounds read low
[28] = S. cerevisiae deletion strains, locus YPL241C, strain CIN2, active compounds read low
[29] = S. cerevisiae deletion strains, locus YPR135W, strain CTF4, active compounds read low
[30] = S. cerevisiae strains, strain wild type, active compounds read low
[31] = S. cerevisiae deletion strains, locus YOL006C, strain TOP1, active compounds read low
[32] = S. cerevisiae deletion strains, locus YMR307W, strain GAS1, active compounds read low

Measured: normalized growth

C=C1SC(=Nc2cccc(OC)c2)N(C(=O)C(c2ccccc2)C2CCCC2)C1(C)C (centres undefined)
inactive: [1] 1.01 | [2] 0.971 | [3] 1.01 | [4] 1.06 | [5] 1.02 | [6] 0.963 | [7] 1.01 | [8] 0.983 | [9] 1.03 | [10] 0.957 | [11] 0.999 | [12] 1.01 | [13] 1.02 | [14] 0.977 | [15] 0.922 | [16] 0.979 | [17] 1.02 | [18] 0.919 | [19] 1 | [20] 1 | [21] 1.02 | [22] 0.97 | [23] 1.03 | [24] 1.01 | [25] 0.984 | [26] 1.02 | [27] 0.997 | [28] 1.07 | [29] 1.03 | [30] 0.95

CC(C)(C)c1ccc(-c2n[nH]c(=S)n2-c2cccc(C(F)(F)F)c2)cc1
active: [11] 1.22 [resistant] | [13] 1.24 [resistant] | [15] 0.744
inactive: [1] 0.993 | [2] 1.01 | [4] 0.995 | [5] 1.01 | [6] 0.972 | [7] 0.977 | [9] 0.966 | [10] 1 | [12] 1.01 | [14] 1.01 | [16] 1.03 | [17] 1.06 | [18] 0.884 | [19] 0.978 | [20] 1.01 | [21] 1 | [23] 1.03 | [24] 0.958 | [25] 1.01 | [26] 0.964 | [27] 0.949 | [28] 0.949 | [29] 0.829

COc1ccc(-c2n[nH]c(=S)n2-c2cccc(OC)c2)cc1
inactive: [1] 0.987 | [2] 0.994 | [3] 0.977 | [4] 0.969 | S. cerevisiae deletion strains, locus YDL134C, strain PPH21, active compounds read low 0.979 | [5] 0.977 | [6] 1.01 | [7] 0.956 | [9] 1.02 | [10] 1.02 | [11] 0.993 | [12] 0.979 | [13] 0.967 | [15] 0.944 | [16] 0.989 | [17] 0.954 | [18] 1 | [19] 1 | [20] 0.986 | [21] 1 | [22] 0.989 | [23] 0.983 | [24] 0.957 | [25] 0.978 | [26] 0.966 | [27] 0.994 | [28] 0.967 | [29] 0.904

O=C(CSCc1c(F)cccc1Cl)Nc1ccc(F)c(Cl)c1
inactive: [4] 0.956 | [5] 0.83 | [22] 0.928 | [23] 0.935 | [25] 0.946 | [31] 0.953
active: [1] 0.883 | [2] 0.834 | [3] 0.869 | [6] 0.881 | [7] 0.872 | [8] 0.913 | [9] 0.194 | [10] 0.811 | [11] 0.875 | [12] 0.909 | [13] 0.794 | [14] 0.802 | [15] 0.607 | [16] 0.908 | [17] 0.561 | [18] 0.595 | [19] 0.826 | [20] 0.891 | [24] 0.773 | [26] 0.752 | [27] 0.75 | [28] 0.781 | [29] 0.441 | [30] 0.87

Cn1c(CSCC(=O)Nc2ccccc2)n[nH]c1=S
inactive: [1] 1.01 | [2] 1.01 | [3] 1.02 | [4] 1.02 | [5] 1.02 | [6] 1 | [7] 0.999 | [9] 1.09 | [10] 1.01 | [12] 1.02 | [13] 0.991 | [15] 1 | [16] 1 | [17] 0.966 | [18] 1.01 | [19] 0.994 | [20] 0.993 | [21] 1.02 | [22] 0.994 | [23] 1.02 | [24] 1.03 | [25] 0.99 | [26] 1 | [27] 1.03 | [28] 1 | [29] 1.07 | [30] 0.981

N#C/C(NCc1cccs1)=C(\C#N)NCc1c(F)cccc1Cl
inactive: [1] 0.958 | [2] 0.977 | [3] 0.97 | [4] 0.979 | [5] 0.899 | [6] 0.998 | [7] 0.973 | [9] 0.919 | [10] 0.991 | [11] 1 | [12] 0.988 | [13] 0.97 | [15] 0.939 | [16] 0.972 | [17] 0.957 | [18] 0.969 | [19] 0.964 | [20] 0.986 | [21] 0.947 | [32] 0.919 | [23] 0.993 | [24] 0.959 | [25] 0.969 | [26] 0.964 | [31] 1.01 | [28] 0.973 | [29] 0.962

O=C(CSCc1c(F)cccc1Cl)NC1Cc2ccccc2C1
inactive: [1] 0.984 | [2] 0.973 | [4] 0.995 | [5] 0.959 | [6] 0.949 | [7] 0.978 | [9] 0.776 | [10] 0.962 | [12] 0.991 | [13] 0.944 | [15] 0.925 | [16] 0.973 | [17] 0.906 | [18] 0.964 | [19] 0.956 | [20] 0.97 | [21] 0.991 | [22] 0.988 | [23] 0.977 | [24] 0.944 | [25] 0.973 | [26] 0.943 | [27] 0.944 | [28] 0.938 | [29] 0.76
active: [32] 0.628
